Drawing on PubChem BioAssay AID504332 (National Center for Advancing Translational Sciences (NCATS), 2011), this text covers Potency and activity, negative = inhibition for 62 molecules.

Hit rate of the full screen: of about 350,000 compounds, about 31,000 (8.9%) were called active. Entries that show only a call come without a potency. Inconclusive results (about 15%) are left out. Many of the other results were omitted from the sample, so actives are more common in it than they were. A number with no mark means an inactive call. Calls follow the shape of the dose curve; as a rule, active = well fitted inhibition curve with a large enough effect; inconclusive = small, poorly fitted or top-dose-only effect; inactive = no such curve, though single readings can be large or run the other way.
Potency is read from the fitted curve at half-maximal effect.

Sequence of Histone-lysine N-methyltransferase EHMT2 (Homo sapiens) (Q96KQ7 913-1193 limits assumed): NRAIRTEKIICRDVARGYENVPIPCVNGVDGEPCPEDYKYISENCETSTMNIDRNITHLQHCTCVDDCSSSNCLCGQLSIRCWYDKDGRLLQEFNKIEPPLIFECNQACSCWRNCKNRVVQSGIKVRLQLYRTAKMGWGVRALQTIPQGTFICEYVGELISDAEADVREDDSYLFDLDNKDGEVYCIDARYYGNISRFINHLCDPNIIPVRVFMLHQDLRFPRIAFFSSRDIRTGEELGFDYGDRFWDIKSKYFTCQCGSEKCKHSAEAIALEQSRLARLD

This test has as its target Histone-lysine N-methyltransferase EHMT2 (Homo sapiens) (UniProt Q96KQ7). In words: qHTS Assay for Inhibitors of Histone Lysine Methyltransferase G9a. Also: nearly all actives have a fitted effect of over 75% in size. Particulars: G9a H3K9 monomethylation, AlphaScreen, 2 h; series mostly up to 59 µM. An outline of the steps: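 Quantitative HTS format: methyltransferase activity on a biotin-tagged H3K9 peptide is measured by AlphaScreen, using a rabbit anti-monomethyl-H3K9 antibody with streptavidin donor and anti-IgG acceptor beads. Final levels are 20 nM enzyme, 500 nM peptide, 20 uM SAM; 2 h RT.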
In general terms: Quantitative high-throughput screening tests each substance at several concentrations.
On to `Cc1cc(NS(=O)(=O)c2ccc(NC(=O)c3ccccc3C)cc2)nc(C)n1`, for which the Potency result is “inactive”.

As to `COc1ccc(S(=O)(=O)N2CCCCC2)cc1NC(=O)C1CC(=O)N(c2ccc3c(c2)OCCO3)C1` (configuration not stated), the activity, negative = inhibition is -34.3% [at 102 µM]. For the molecule `S=c1[nH]nc(Nc2ccccc2)s1`, the Potency is 1.12 µM (active). Turning to `COc1ccccc1NC(=O)CSc1oc(-c2ccco2)nc1S(=O)(=O)c1ccc(Br)cc1`, the Potency result is “inactive”. Consider `CCOC(=O)c1ccc(NC(=O)CCS(=O)(=O)c2ccc3c(c2)oc(=O)n3C)cc1`, for which the Potency entry is “inactive”. In the case of `CN1C2CCC1CC(NC(=O)c1ccc([N+](=O)[O-])cc1)C2` (configuration not stated), the Potency result was “inactive”. As for `O=C(N/N=C/c1ccoc1)c1ccc(Cl)cc1Cl`, the activity, negative = inhibition is 19.8% [at 102 µM]. For `Cc1cc(-c2ccc(C)c(S(=O)(=O)NCCCN(Cc3ccccc3)C(C)C)c2)on1`, the Potency entry is “inactive”.

As for `Cc1ccc(NC(=O)Cc2nc(COC(=O)C(C)NS(=O)(=O)c3ccc(C)cc3)cs2)cc1` (configuration not stated), the activity, negative = inhibition was -6.75% [at 12.7 µM]. `CCN(CC(=O)Nc1ccc(OC)cc1)C(=O)c1ccc(Cl)c(S(=O)(=O)N2CCCC2)c1`: the Potency result is “inactive”.

Turning to `CCc1n[nH]c(=S)n1/N=C/c1c[nH]c2ccc(Br)cc12`, the Potency was 8.91 µM (active). Turning to `CC(C)OCCCNc1nc2c(c(=O)n(Cc3ccccc3F)c(=O)n2C)n1C`, the Potency is 22.4 µM (active). Same read-out and setting: as for `CCOC(=O)C1=C(CN2CCc3ccccc32)NC(=O)NC1c1cccc([N+](=O)[O-])c1` (configuration not stated), the figure is 39.8 µM (active); as for `O=C(CCN1CCN(C/C=C/c2ccccc2)CC1)Nc1cccc(F)c1`, “inactive”; as for `COc1ccc2[nH]c(C(=O)N3CCN(C)CC3)c(C)c2c1`, “inactive”. Same read-out and setting: as for `CCOC(=O)C1CCN(C(=O)Nc2cccc(OC)c2)CC1`, the entry is “inactive”; as for `CCc1ccc(NS(=O)(=O)c2ccc3[nH]cc(C(=O)NCCc4cccc(C)c4)c(=O)c3c2)cc1`, “inactive”. For the molecule `O=c1c2cc(-c3ccccc3)sc2nc2n1N=C(c1cccs1)CS2`, the Potency is 11.2 µM (active). On the same count and under the same terms, as for `Cc1ccc(-c2nn(-c3ccc(F)cc3)cc2C(=O)NCC(c2cccs2)N2CCOCC2)cc1` (configuration not stated), the entry is “inactive”; as for `Cc1nn(-c2ccccc2)c(C)c1C(=O)OCC(=O)NC(=O)NC1CCCCC1`, “inactive”. With `COc1cccc(CNC(=O)c2n[nH]c3ccccc23)c1`, the activity, negative = inhibition was 11.3% [at 102 µM].

In the case of `CC(C)NC(=O)CSc1ccccc1C(=O)NCc1ccc2c(c1)OCO2`, the activity, negative = inhibition is 9.25% [at 102 µM]. For `CN(C(=O)c1ccc2c(c1)N(Cc1cccc(Cl)c1)C(=O)c1ccccc1S2=O)C1CCCCC1` (configuration not stated), the Potency entry is “inactive”. In the case of `CN(CC(=O)Nc1ccc(Cl)cc1)C(=O)c1ccc(COc2ccccc2)cc1`, the Potency result was “inactive”. On the same count and under the same terms, as for `COc1ccccc1NS(=O)(=O)c1ccc(C(=O)N2CCN(c3ccccc3O)CC2)cc1`, the figure is 44.7 µM (active). In the case of `O=C(NCCC1CCCCN1S(=O)(=O)c1ccccc1)C(=O)NCC1CCCO1` (configuration not stated), the activity, negative = inhibition is 10.2% [at 0.501 µM]. In the case of `CCc1cc(-c2n[nH]c(=S)n2CC(C)C)cs1`, the Potency is 1.78 µM (active). In the case of `COc1ccc(C2=NN(C(=O)c3ccccc3C(=O)O)C(c3ccccc3O)C2)cc1` (configuration not stated), the Potency entry is “inactive”. On to `CC1Cc2cc(S(=O)(=O)CCC(=O)Nc3ccc(F)c(Cl)c3)ccc2N1C(=O)C1CC1` (configuration not stated), for which the Potency result was “inactive”. With `CCCCNC(=O)c1cn(CC)c2cc(N3CCN(C(=O)c4ccco4)CC3)c(F)cc2c1=O`, the Potency result is “inactive”. As to `COc1ccc(NC(=O)N2CCCn3nc(C)cc32)cc1OC`, the Potency result is “inactive”. Consider `O=C1CC(c2ccc(F)cc2F)c2cc3c(cc2N1)OCO3` (configuration not stated), for which the Potency entry was “inactive”. Turning to `CCc1ccc2nc(N(CCCN(C)C)C(=O)c3ccc4c(c3)OCCO4)sc2c1`, the activity, negative = inhibition is 89.7% [at 102 µM]. Turning to `CC(Oc1cc2oc(=O)c3c(c2cc1Cl)CCCC3)C(=O)NCc1ccncc1` (configuration not stated), the Potency result is “inactive”. For `NC(=O)C1CCN(C(=O)c2cn(-c3ccccc3)nc2-c2cccnc2)CC1`, the Potency result is “inactive”. With `Cc1ccc2nc(COc3cccc(NC(=O)c4ccccc4Cl)c3)cc(=O)n2c1`, the Potency entry is “inactive”. For `O=C(NCC(=O)N1CCCC(C(F)(F)F)C1)c1ccccc1F` (configuration not stated), the activity, negative = inhibition is -3.38% [at 102 µM]. Consider `COC(=O)C1(C)NC(c2ccc(C)cc2)C2C(=O)N(c3ccc(F)cc3)C(=O)C21` (configuration not stated), for which the activity, negative = inhibition is 7.54% [at 102 µM]. Consider `O=C(Nc1cccnc1Cl)c1cc(-c2ccccc2O)on1`, for which the Potency entry is “inactive”. `CCOC(=O)c1ccccc1N1C(=O)C2Sc3[nH]c(=O)sc3C(/C=C/c3ccccc3)C2C1=O` (configuration not stated): the Potency is 3.16 µM (active). On to `O=C(CNc1ccccc1N1CCCC1=O)Nc1cc(Cl)ccc1-n1cncn1`, for which the Potency entry was “inactive”. For the molecule `O=C(Nc1nnc(S(=O)(=O)N2CCOCC2)s1)c1cccc(Br)c1`, the Potency entry is “inactive”. Regarding `O=C(Nc1ccccc1N1CCCC1)c1ccc2ccccc2c1`, the Potency was 44.7 µM (active). Still for that read-out and setting: as for `Cc1ccc2c(c1)-c1c(cnn1CC(=O)Nc1ccccc1C#N)CO2`, the entry is “inactive”. As for `O=S(=O)(c1ccc(Cl)cc1)c1nnn2c1nc(NC1CCCC1)c1sccc12`, the Potency entry was “inactive”. `COC(=O)N1CCC2(CCCN(Cc3ccccc3OC)C2)CC1`: the activity, negative = inhibition is 2.95% [at 12.7 µM]. For `N#C/C=C\Oc1ccc(Cl)cc1N`, the Potency is 44.7 µM (active). On the same count and under the same terms, as for `CC(=O)Nc1ccc(NC(=O)C2CCCN(S(=O)(=O)c3ccc4c(c3)CCCC(=O)N4)C2)cc1` (configuration not stated), the entry is “inactive”.

For `Cc1ccc(CC(=O)Nc2ccc(OC(F)F)c(Cl)c2)cc1C`, the Potency result is “inactive”. Take `COc1ccc(C(=O)N/N=C2\CCS(=O)(=O)c3ccc(F)cc32)cc1OC`: the activity, negative = inhibition is 27.4% [at 12.7 µM].

Consider `O=C(O)C1C2C=CC(C2)C1C(=O)NCc1ccccc1` (configuration not stated), for which the activity, negative = inhibition is 1.59% [at 2.33 µM].

Take `Cc1cccc(NC(=O)CN2C(=O)c3ccccc3C2=O)c1C`: the Potency entry is “inactive”. For `Cn1c(=O)c2c(nc(NCCNC(=O)c3ccco3)n2Cc2ccccc2F)n(C)c1=O`, the Potency entry is “inactive”. As to `CCCCOC(=O)/C(C#N)=C/c1ccc(-c2cccc(C(F)(F)F)c2)o1`, the Potency result was “inactive”. Still for that read-out and setting: as for `CCOc1cc(/C=C(\C#N)c2nc(-c3cccs3)c(NC(C)=O)s2)ccc1O`, the entry is “inactive”; as for `COc1ccc(OCC(O)CNC(=O)Nc2ccc(Cl)cc2)cc1` (configuration not stated), “inactive”; as for `COc1cc(OC)cc(C(=O)Nc2c(C(=O)Nc3ccc(F)cc3)oc3ccccc23)c1`, “inactive”. Consider `CC(C)C(=O)Nc1c2c(nn1-c1ccccc1)CSC2`, for which the activity, negative = inhibition is 24.7% [at 102 µM]. On to `C=CCn1c(COc2ccccc2)nnc1SCC(=O)NCC(=O)OCC`, for which the Potency entry is “inactive”.

Regarding `COC(=O)c1cn(C(=O)c2ccc(Cl)cc2)c2ccccc12`, the Potency result was “inactive”. For the molecule `O=C(c1ccco1)N1CCC2(CC1)CCN(c1ncccn1)CC2`, the activity, negative = inhibition was 4.8% [at 12.7 µM]. Take `C=CS(=O)c1sc(Cl)c(N2CCOCC2)c1[N+](=O)[O-]` (configuration not stated): the Potency was 1.58 µM (active).
